Laboratory results from PubChem BioAssay (NCATS).
Results filed as inconclusive are left out. Activity calls are given as the source filed them. The call rests on the fitted dose curve; in most records, active means well fitted inhibition curve with a large enough effect; inconclusive means small, poorly fitted or top-dose-only effect; inactive means flat fitted curve, though single readings scatter.

Legend:
Experiment in all cases: qHTS profiling for inhibitors of Plasmodium falciparum proliferation (AID 504749); further: nearly all actives have a fitted effect of over 60% in size
Details in all cases: P. falciparum in erythrocytes, SYBR Green DNA, 72 h; series mostly up to 28.7 µM
CP217 = system: CP217
How it was run: (§1)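 Each compound contacts P. falciparum-infected red blood cells for 72 h at 37 C; lysis buffer (Tris, EDTA, saponin, Triton X, SYBR Green I) is added and fluorescence measured next morning; values normalized to controls.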

CP237 = system: CP237
How it was run: as §1

CP238 = system: CP238
How it was run: as §1

CP247 = system: CP247
How it was run: as §1

CP250 = system: CP250
How it was run: as §1

CP252 = system: CP252
How it was run: as §1

CP256 = system: CP256
How it was run: as §1

CP260 = system: CP260
How it was run: as §1

CP262 = system: CP262
How it was run: as §1

CP265 = system: CP265
How it was run: as §1

Measured: outcome

CCOC(=O)C(CCc1ccccc1)NC(C)C(=O)N1Cc2ccccc2CC1C(=O)O (stereo not given)
inactive: all assays above

CCc1cccc2c3c([nH]c12)[C@@](CC)(CC(=O)O)OCC3
inactive: all assays above
